# From the supplement of paper PMC3334620
# Whole data set: some 33,000 sequences, median “E-score (-0.5 to 0.5)” near -0.015, cut for the highest 2% near 0.3. This excerpt belongs to a sample that is enriched for the highest values.
# Molecular target: T1, Abf1 (UniProt P14164)
# T1 sequence: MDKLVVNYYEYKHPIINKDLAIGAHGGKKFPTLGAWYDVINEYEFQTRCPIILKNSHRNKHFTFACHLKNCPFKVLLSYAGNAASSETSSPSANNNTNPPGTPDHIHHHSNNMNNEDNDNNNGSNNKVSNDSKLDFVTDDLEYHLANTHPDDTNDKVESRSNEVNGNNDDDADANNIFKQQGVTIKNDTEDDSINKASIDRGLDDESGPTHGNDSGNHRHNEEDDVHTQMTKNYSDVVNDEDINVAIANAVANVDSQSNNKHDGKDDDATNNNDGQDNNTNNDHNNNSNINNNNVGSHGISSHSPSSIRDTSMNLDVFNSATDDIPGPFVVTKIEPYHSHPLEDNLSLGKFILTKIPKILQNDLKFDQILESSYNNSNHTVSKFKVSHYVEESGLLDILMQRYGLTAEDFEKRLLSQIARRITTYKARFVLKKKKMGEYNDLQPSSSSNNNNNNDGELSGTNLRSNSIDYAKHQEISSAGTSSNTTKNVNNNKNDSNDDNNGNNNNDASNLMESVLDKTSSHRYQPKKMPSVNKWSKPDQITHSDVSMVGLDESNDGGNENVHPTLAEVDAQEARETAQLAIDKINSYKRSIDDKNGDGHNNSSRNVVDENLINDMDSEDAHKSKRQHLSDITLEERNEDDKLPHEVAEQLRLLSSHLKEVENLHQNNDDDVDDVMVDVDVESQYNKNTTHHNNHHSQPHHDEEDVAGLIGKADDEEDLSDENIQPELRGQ
# Assay: PBM E-score (8-mer binding enrichment) (E-score (-0.5 to 0.5)); higher = stronger / more preferred TF binding
# Conditions: protein concentration: 200 nM; construct: GST-full length
# Protocol: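 Universal 'all 10-mer' protein binding microarrays (Agilent AMADID 015681) probed with GST-tagged S. cerevisiae TFs (full-length or DBD) made by in vitro transcription/translation (PURExpress), about 100-200 nM. Bound TF was detected with fluorescent anti-GST. Each ungapped 8-mer (which stands for itself and its reverse complement) is scored by the PBM enrichment score (E-score), a modified Wilcoxon-Mann-Whitney statistic from -0.5 to +0.5, computed with the Universal PBM Analysis Suite. Scale: above 0.35 generally sequence-specific binding.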
row,Sequence,PBM E-score
1,TAGTGTGA,0.137
2,AATTATCC,0.0502
3,CACTATGA,-0.138
4,TAATATTA,0.361
5,AGACGTCA,0.107
6,ACATGTCA,0.221
7,ATAATGAG,0.117
8,ACGCTGAT,0.0221
9,ACCTCTGG,-0.129
10,CATGATCC,0.00859
11,ACTTCGTG,0.0796
12,AAGGTCGC,0.0476
13,CGTCACTC,0.173
14,TACGGCGA,0.313
15,ACGTGACT,0.174
16,GAAGGGTC,-0.227
17,GATAGGTA,0.0863
18,AGGGAACT,-0.244
19,GGGGAATA,-0.112
20,TATGCACA,0.018
21,AGCGTTTG,-0.116
22,TTCCGAAA,0.104
23,GTAGGGTA,0.0591
24,CAGAAGGG,-0.136
25,AGTCACTA,0.315

row,Sequence,PBM E-score
1,AATCACTA,0.359
2,CTACGTGC,-0.0934
3,ACAGACGA,0.236
4,GCTGGGTA,-0.0116
5,AGTGAAGA,0.129
6,CCCCGCGG,-0.255
7,GACGAAAC,0.344
8,GACATTTA,0.0126
9,CAAGAACG,0.123
10,AGATCACC,0.311
11,GTACGGCA,0.222
12,ATGTTCTG,0.093
13,GGTATAAC,0.0343
14,AGTGAGCG,0.24
15,ACCTTTTG,-0.00807
16,GGATGATA,0.31
17,ATACGGAA,0.299
18,GCTGATGA,0.199
19,GAGGTATC,0.047
20,AACGACAT,0.346
21,ATGATAGC,0.24
22,ATATCGGC,0.149
23,ATGTCAGG,-0.133
24,CGAGCAAA,0.179
25,ACAGGGGG,-0.357

row,Sequence,PBM E-score
1,GTAAGAAA,0.176
2,ATCGTGCA,0.282
3,GATAGAAC,0.0502
4,ACGACAAC,0.265
5,AGCACACC,-0.13
6,AACGACAA,0.308
7,AAATGAAA,0.214
8,CAATATTA,0.271
9,ATAGATAC,-0.0386
10,ACCGGACG,-0.0917
11,ACGCGGAT,-0.024
12,GGTCGTAC,0.212
13,ACATCACA,0.183
14,CTGTGAAC,0.0459
15,CTAGGAGA,-0.236
16,ACTGGAGA,-0.174
17,CTCACTTA,0.14
18,TGGGATAA,-0.0897
19,CGATATCG,0.372
20,AATAACGG,0.126
21,GAGTATAC,0.0804
22,ACAGGTAC,-0.146
23,TACAGCTA,-0.41
24,GACGGCTA,0.0813
25,CCGATATC,0.21

row,Sequence,PBM E-score
1,GTGACATA,0.43
2,ATCGTCAA,0.342
3,ATCACCGG,0.101
4,GCTGATAA,0.0596
5,GGATGACA,0.253
6,TATCGTGA,0.286
7,GAGCCTGA,-0.165
8,ACGTCACC,0.22
9,GTCGTGCA,0.374
10,CTTAGCGC,0.117
11,GATGATCA,0.329
12,TGACATCA,0.274
13,GCGAGTGA,0.137
14,TGATGACA,0.376
15,ACGGTCGC,0.134
16,CGTTCGTA,0.345
17,CACAAAAG,-0.0552
18,CGATATAA,0.203
19,CTATTAAA,-0.0136
20,CATAAGTC,-0.00466
21,ATACGGAT,0.297
22,ACCGTGCT,0.139
23,ACACGGCA,0.294
24,ACGTGATA,0.318
25,GATCCAAA,0.111

row,Sequence,PBM E-score
1,ACTGGTCG,-0.0382
2,GCTTCGGA,0.0157
3,AGGTACGA,0.0832
4,TAGGCCGA,-0.106
5,CCCGGAAC,-0.125
6,TGATCACA,0.292
7,ATACTGTA,0.0204
8,AGCCGGTA,-0.013
9,TCTTCTCA,0.0808
10,CTCTCTGA,-0.149
11,AGAATCCG,-0.0715
12,GTCGTCAC,0.35
13,AATCGTCA,0.334
14,CAAATGAA,-0.155
15,GATCATGA,0.227
16,ATCATCAG,0.16
17,AATTCGTG,0.224
18,GTAATAAC,0.124
19,ATAAATTG,0.115
20,AGATTTCA,-0.0514
21,CCGTACCA,0.303
22,CGTTATAA,0.149
23,CAGCGATG,-0.0769
24,GACGAATA,0.232
25,CCCTACGA,0.041

row,Sequence,PBM E-score
1,ACCTGCAT,0.013
2,GAATGACC,0.0136
3,CATGATCG,0.0839
4,ACAACGCA,-0.00182
5,ACATCACC,0.353
6,CTTCGTAC,0.414
7,CGCGATTA,0.0309
8,ATAGTATG,0.161
9,ATTAGATC,-0.00144
10,ACGGGTGA,0.32
11,ACTATCAT,0.184
12,CACGAACG,0.372
13,ATAGTGGG,-0.075
14,TATGATCA,0.309
15,GAGATCGC,0.164
16,CTCGGGAA,0.0853
17,GTGGACAA,0.133
18,AATGACAA,0.397
19,GATATCGA,0.271
20,AATGTGCA,0.0308
21,TGGTGACA,0.357
22,CCGTCTAA,0.266
23,CTGATATA,0.107
24,ACCTCACC,-0.0217
25,GTATAATA,0.299

row,Sequence,PBM E-score
1,AAAGTGAT,0.397
2,GGTACAAA,0.0902
3,ATCGTGAC,0.255
4,CAACCTCA,-0.0877
5,AAAGGGTA,-0.0845
6,AAGATGAG,0.00927
7,GCCGTTGA,0.173
8,CGCCGTTA,0.14
9,GCGTAAAA,0.103
10,CCTCGTGA,0.363
11,ACGTATGA,0.332
12,ATCACTGC,0.32
13,CAAAATGA,0.275
14,GATCACGA,0.301
15,CCCACGAC,0.0916
16,TCGTGAGA,0.263
17,AGACACGA,0.083
18,CGGGCACC,-0.0646
19,TAAAGACA,-0.183
20,AGTATATC,0.0567
21,CCGCGACG,0.32
22,CGATTCAC,0.192
